# This is a sample that favours compounds with a hit; in the whole collection about 21% have one here.
# RORgamma inh = qHTS for inhibitors of ROR gamma transcriptional activity | Nuclear receptor ROR-gamma (Mus musculus), P51450 | Drosophila S2 Gal4-RORgamma UAS-luciferase reporter, 20 h | Potency, µM (titrated, usually from 53.6 µM), without a hit: at the highest dose activity change, negative = inhibition, most hits filed as inhibitors | 5.4% of 310,000 active; also: potency is read from the fitted curve at half-maximal effect; nearly all actives have a fitted effect of over 60% in size
# Target sequence (P51450 whole entry, looked up, the tested form may be a part): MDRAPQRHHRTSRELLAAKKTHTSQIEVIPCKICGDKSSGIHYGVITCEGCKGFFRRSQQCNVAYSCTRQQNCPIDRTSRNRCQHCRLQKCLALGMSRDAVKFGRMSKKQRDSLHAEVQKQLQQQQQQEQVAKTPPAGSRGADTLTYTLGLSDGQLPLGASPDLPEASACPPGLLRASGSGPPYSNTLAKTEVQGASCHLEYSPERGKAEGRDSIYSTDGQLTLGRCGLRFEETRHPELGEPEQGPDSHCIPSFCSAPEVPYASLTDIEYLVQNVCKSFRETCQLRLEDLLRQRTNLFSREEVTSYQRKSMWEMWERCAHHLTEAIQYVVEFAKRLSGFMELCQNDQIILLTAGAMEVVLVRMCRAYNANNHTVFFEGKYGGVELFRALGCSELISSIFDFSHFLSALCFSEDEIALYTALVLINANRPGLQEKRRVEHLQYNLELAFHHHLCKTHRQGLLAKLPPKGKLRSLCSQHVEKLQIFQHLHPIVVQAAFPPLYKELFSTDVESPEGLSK
#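 Drosophila Schneider cells stably carrying a metallothionein-driven Gal4 DBD–ROR gamma fusion and a UAS-Photinus luciferase reporter were exposed to compound for 1 hr, then induced with copper sulfate (700 uM final) for 20 hr at ambient temperature before luminescence reading.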
# ELG1 DNA repair = qHTS screen for small molecules that inhibit ELG1-dependent DNA repair in human embryonic kidney (HEK293T) cells expressing luciferase-tagged ELG1 | HEK293T ELG1-luciferase reporter, luminescence, 16 h; DNA damage induced by 5-fluorouridine | Potency, µM (highest dose often 46.1 µM), for inactives: top-dose activity change, negative = inhibition, hits mostly inhibitors | 2.3% of 330,000 active | AID 504467, 2011; also: potency is read from the fitted curve at half-maximal effect; nearly all actives have a fitted effect of over 55% in size
#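 Cells (2,000 per well) received 5-fluorouridine plus test compound or DMSO and were incubated 16 hr at 37 °C, 5% CO2. Luciferase activity was read by luminescence 30 min after ONE-Glo addition; signal suppression marked inhibition of damage-induced ELG1 function.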
# DT40 TDP1 no CPT = qHTS for Inhibitors of human tyrosyl-DNA phosphodiesterase 1 (TDP1): qHTS in cells in absence of CPT; AID 686978, 2013; 15% of 420,000 active; DT40 Tdp1-/- hTDP1 cells, no CPT, ATP luminescence, 48 h; Potency, µM (highest dose often 46.2 µM), without a hit: at the top dose activity change, negative = growth inhibition, most hits filed as inhibitors; also: potency is read from the fitted curve at half-maximal effect; nearly all actives have a fitted effect of over 55% in size
#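 Growth of hTDP1-complemented DT40 Tdp1-knockout cells is measured by ATP luminescence after at least 48 hr compound exposure at 37 °C, with DMSO substituting for the 20 nM CPT used in the parallel screen.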
# Gal4-VP16 FLuc = VP16 counterscreen qHTS for inhibitors of ROR gamma transcriptional activity | 3.5% of 310,000 active | AID 2546, 2010 | Potency, µM (top dose mostly 53.6 µM), for inactives: at the top dose activity, negative = inhibition, most hits filed as inhibitors | Drosophila S2 Gal4-VP16 UAS-luciferase, luminescence, 20 h;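 also: Gal4-VP16 expression switched on by copper sulfate through the metallothionein promoter; potency is read from the fitted curve at half-maximal effect; nearly all actives have a fitted effect of over 50% in size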
# IL-1B inflam inh = qHTS for Inhibitors of Inflammasome Signaling: IL-1-beta AlphaLISA Primary Screen. 4.7% of 360,000 active. activity change, % at 57.5 µM. AID 743279, 2014. THP-1 LPS/ATP IL-1B secretion, AlphaLISA, 16 h; active compounds read low; in the data active = activity change below about -50%; inconclusive = mostly about -30% to -49%
#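 Secreted IL-1B measured by AlphaLISA bead assay after 16 h compound exposure of THP-1 cells; compounds (final up to 57.5 uM) added 1 h before LPS (250 ng/mL) and ATP (1.25 mM) stimulation; lower signal means less secretion.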
# DT40 TDP1 CPT = qHTS for Inhibitors of human tyrosyl-DNA phosphodiesterase 1 (TDP1): qHTS in cells in presence of CPT; chicken DT40 Tdp1-/-;hTDP1 cells + 20 nM CPT, ATP luminescence, 48 h; Potency, µM (top dose mostly 46.2 µM), without a hit: top-dose activity change, negative = growth inhibition, hits mostly inhibitors; 12% of 420,000 active; also: potency is read from the fitted curve at half-maximal effect; nearly all actives have a fitted effect of over 55% in size
#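 Cell growth measured by CellTiter-Glo luminescence after a minimum 48 h, 37 C compound exposure with 20 nM CPT in Tdp1-knockout DT40 cells stably expressing hTDP1, seeded 400/well; qHTS titration format.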
# * hit, by the source's call; ? = inconclusive; / = not tested or not shown. Unless noted, calls follow the shape of the dose curve; as a rule, active = well fitted curve in the direction sought with a large enough effect; inconclusive = small, poorly fitted or top-dose-only effect, or another doubt; inactive = no such curve, though single readings can be large; an effect the other way counts as inactive or inconclusive. % is scaled to controls: 0 for no effect and ±100 for the full control effect.
SMILES,RORgamma inh,ELG1 DNA repair,DT40 TDP1 no CPT,Gal4-VP16 FLuc,IL-1B inflam inh,DT40 TDP1 CPT
COc1ccc(C(=O)NCC(=O)OCC(=O)c2cccc3ccccc23)cc1,/,/,-4%,/,/,?
O=C(CNC(=O)c1ccc(F)cc1)N/N=C/c1cc(Br)ccc1OCc1ccccc1,22%,?,?,-6%,?,?
C[n+]1ccn(CC(=O)c2cc(C(C)(C)C)c(O)c(C(C)(C)C)c2)c1,24%,-5%,?,-14%,?,?
CC1(C)Cc2c(C#N)c(N3CCOCC3)nc(Cc3ccccc3)c2CO1,-1%,?,21µM*,8%,-15,?
O=C(/C=C/Nc1ccc(Br)cc1F)c1ccco1,7.1µM*,?,?,7.9µM*,-9,-4%
COc1ccccc1C(CNC(=O)CNC(=O)c1ccccc1Cl)N1CCCC1 (stereo not drawn),/,?,4%,/,5,0%
C=CCN(CC=C)Cc1cc(=O)oc2cc(C)c(Cl)cc12,/,/,?,/,12,?
CC(C)[C@H](NC(=O)c1ccccc1Cl)C(=O)Nc1nc(-c2ccccn2)cs1,7.9µM*,?,5.8µM*,?,71,5.8µM*
O=C1[C@H]2[C@@H](c3ccc(Cl)cc3)N3C(=O)N(c4cccc(Cl)c4)C(=O)[C@@]3(Cc3ccccc3)[C@H]2C(=O)N1C1CCCCC1,/,?,12µM*,/,-1,10µM*
Cc1ccc(C)c(-c2nnc(NC(=O)COc3ccccc3)o2)c1,/,10%,?,/,11,?
CCOC(=O)c1ccc(NS(=O)(=O)c2ccc3c(c2)n(C)c(=O)n3C)cc1,25%,?,18µM*,?,-4,21µM*
COc1ccc(-n2c(SCc3ccc([N+](=O)[O-])cc3)nnc2-c2ccc(C)cc2)cc1,-3%,?,?,4.5µM*,-50*,?
COc1ccccc1C(CNC(=O)COc1ccccc1C)N1CCCC1 (stereo not drawn),/,9%,1%,/,-6,-7%
Cc1ccccc1C(=O)NC(=S)N(Cc1ccccc1)c1ccccn1,/,?,?,/,-5,?
CC(Oc1nc2c(c(=O)n(C)c(=O)n2C)n1C)C1CCCCC1 (stereo not drawn),/,/,16µM*,/,0,23µM*
CCCn1c(N2CCN(Cc3ccc(Cl)cc3)CC2)nc2ccccc21,11µM*,?,12µM*,?,-18,?
Cc1ccc2c(c1)N(C(=O)CCC(=O)NCc1cccc(Cl)c1)CC(C)O2 (stereo not drawn),-41%,8%,16µM*,-13%,?,?
CC1(C)CC(=O)C(C(C2=C(O)CC(C)(C)CC2=O)c2cccs2)C(=O)C1 (stereo not drawn),?,14%,?,11%,-96*,?
CC(=O)c1ccc(N2Cc3ccccc3C2=NC(=O)c2cccs2)cc1,-7%,?,?,-12%,-2,?
COC(=O)c1ccc(COC(=O)CCNS(=O)(=O)c2ccc(C)c(C)c2)cc1,/,-2%,-15%,/,-2,3%
COCCn1c(=O)[nH]c2cc(C(=O)N3CCN(c4ccc(OC)cc4)CC3)ccc2c1=O,16%,?,?,-10%,27,-31%
COc1ncnc2c1ncn2CCCN1CCN(Cc2cccc3ccccc23)CC1,/,/,23µM*,/,-4,?

# Source: PubChem (National Center for Advancing Translational Sciences (NCATS))
